Bioassay records (PubChem BioAssay)
D2 ag-1: activates the human D2 dopamine receptor; P14416; HEK293 T-REx D2 cells, calcium flux agonist mode; activation, % at 2 µM; 0.53% of 340,000 active; AID 485358;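 active means activation over 3 SD above normal in the single-dose calcium agonist read, cut at about 30% in these data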; further: 0% is about no effect
Target sequence (P14416 whole entry, looked up): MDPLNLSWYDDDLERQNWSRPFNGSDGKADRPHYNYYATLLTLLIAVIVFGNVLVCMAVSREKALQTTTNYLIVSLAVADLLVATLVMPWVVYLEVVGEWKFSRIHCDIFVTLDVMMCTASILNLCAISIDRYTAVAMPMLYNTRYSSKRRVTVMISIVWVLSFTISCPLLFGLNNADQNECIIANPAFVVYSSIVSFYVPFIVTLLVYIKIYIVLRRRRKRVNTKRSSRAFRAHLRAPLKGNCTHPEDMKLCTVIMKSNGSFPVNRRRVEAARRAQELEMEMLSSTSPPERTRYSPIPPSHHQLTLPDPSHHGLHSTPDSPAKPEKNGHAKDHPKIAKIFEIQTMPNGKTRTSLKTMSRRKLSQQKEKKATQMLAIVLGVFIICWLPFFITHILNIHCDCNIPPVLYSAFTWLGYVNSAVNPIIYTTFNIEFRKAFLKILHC
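Tetracycline-induced HEK293 T-REx cells with force-coupled D2 receptor, plated overnight at 30 C, loaded with no-wash calcium dye. After a 10 s baseline, compound was pin-added and calcium flux read kinetically for 180 s; calcium rises flagged agonists.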
D2 PAM-1: positive allosteric modulators of human D2 dopamine receptor. potentiation, % at 10 µM. AID 485347. P14416. 0.34% of 340,000 active. HEK293 T-REx D2, calcium flux, EC20 dopamine potentiation;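 active means potentiation over 3 SD above the plate norm, cut at about 30% in these data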; further: 0% is about no effect
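Primary screen. Calcium kinetics in induced HEK293 T-REx D2 cells: compound pre-addition 180 s, EC20 dopamine, 180 s more.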
D2 antag: antagonizes the human D2 dopamine receptor; P14416; HEK293 TREx D2 cells, calcium flux, dopamine EC80; inhibition, % at 10 µM; 2% of 340,000 active; AID 485344; in the data active means inhibition above about 30%; inactive means below that, where a call was filed; further: 0% is about no effect
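Tetracycline-induced HEK293 T-REx cells expressing D2 force-coupled to calcium signalling were dye-loaded, exposed to compound for 180 s, then challenged with an EC80 of dopamine; calcium flux was followed kinetically for a further 180 s.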
D2 ag-2: agonists of human D2 dopamine receptor (beta-arrestin); AID 624465; 0.084% of 360,000 active; P14416; activation, % (no concentration beside the values); DiscoveRx PathHunter D2 beta-arrestin, luminescence, 90 min; 100% = 57 uM dopamine signal; in the data active means activation above about 40%; inconclusive means between about 15% and that limit
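Agonist mode: compounds alone added to overnight-plated D2 PathHunter cells for 90 min at 37 C, with 57 uM final dopamine (EC100) defining full response. Beta-arrestin recruitment detected by chemiluminescent reagent, read after 1 h at ambient temperature.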
D2 PAM-2: positive allosteric modulators of human D2 dopamine receptor; P14416; DiscoveRx D2 beta-arrestin cells, luminescence, 90 min; 100% = 57 uM dopamine signal; potentiation, % (no concentration beside the values); 0.23% of 360,000 active; in the data active means potentiation above about 50%; inconclusive means mostly about 30% to 49%
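PathHunter beta-arrestin assay in DiscoveRx D2 cells. Compounds were added with an EC20 of dopamine (50 nM final) for 90 min at 37 deg C. Luminescence was read 1 h after detection reagent, with 57 uM dopamine as the EC100 control.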
D3 arrestin ag: activates human D3 dopamine receptor beta-arrestin recruitment. shares compounds with D2 ag-1. DiscoveRx D3 beta-arrestin cells, luminescence, 90 min. Potency, µM (doses to about 76.9 µM), without a hit: at the top dose activation, usual class: activators. 4% of 2,300 active;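 further: potency means the concentration at half of the fitted maximal effect; 100% = dopamine control response; nearly all actives have a fitted effect of over 70% in size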
D2 ag-3: activates human D2 dopamine receptor in D3 counterscreen; shares compounds with D2 ag-1; DiscoveRx PathHunter D2 beta-arrestin, luminescence, 90 min; response scale: percent relative to full dopamine signal; Potency, µM (series often up to 76.9 µM), for inactives: top-dose activation, usual class: activators; 5.9% of 2,300 active; further: potency means the concentration at half of the fitted maximal effect; % of control where 0% means no effect; nearly all actives have a fitted effect of over 70% in size
The depositor's hits bear a star; ? = inconclusive; . = not tested or not shown. In the library only some 2.4% were active in any assay of this set; here they are far more common. Unless noted, the call rests on the fitted dose curve; in most records, active means well fitted activation curve with a large enough effect; inconclusive means small, poorly fitted or top-dose-only effect; inactive means flat fitted curve, though single readings scatter.

SMILES	D2 ag-1	D2 PAM-1	D2 antag	D2 ag-2	D2 PAM-2	D3 arrestin ag	D2 ag-3
CCCCCCc1cc2cc(S(=O)(=O)c3ccc(Cl)cc3)c(=O)oc2cc1O	.	-6	.	2	3	.	.
Cc1cccc2cc(CNCC3CCCO3)c(Cl)nc12 (configuration not stated)	45*	-23	12	8	-6	4%	20%
Cn1c(=O)[nH]c(=O)c2c1nc(N1CCN(CCO)CC1)n2Cc1ccccc1Cl	-1	-3	30*	-5	-1	-13%	-7%
NCC(O)(c1ccc(Cl)cc1)c1ccc(Cl)cc1	26	-5	20	1	-7	6%	2%
COc1ccccc1N1CCN(C2CCN(S(=O)(=O)c3ccc(NC(C)=O)cc3)CC2)CC1	49*	-16	32*	?	-16	-13%	20%
CC(=O)Nc1ccc(N/C=C2/CCCC2=O)cc1	1	22	-3	-6	-6	.	.
CC1=C(c2ccc(C)cc2)S(=O)(=O)N(Cc2ccc(C(=O)NCc3cccc(C)c3)cc2)C1=O	0	-4	.	.	.	.	.
COc1ccccc1N1CCN(CCCNC(=O)Nc2ccccc2)CC1	87*	-30	101*	?	-12	29%	28%
COc1cc(-c2noc(-c3ccc(NCC4CCCO4)c([N+](=O)[O-])c3)n2)cc(OC)c1OC (configuration not stated)	-1	-13	.	.	.	.	.
CC(=O)Nc1cc(NC(C)=O)c2nc(N)sc2c1	22	-13	-19	1	-15	1%	8%
Fc1ccccc1N1CCN(Cc2cccnc2)CC1	73*	-21	68*	?	1	?	?
CS(=O)(=O)CC[C@@H](C(=O)NCCc1ccccc1)N1Cc2ccccc2C1=O	1	5	.	.	.	.	.
CCOC(=O)c1c(C)c(C(=O)NCCCN2CCCC2=O)c(C)n1CC	62*	-19	-7	1	-15	-5%	-4%
COc1ccc(CN2CCN(C(=O)c3ccco3)CC2)cc1OC	86*	-23	60*	84*	?	?	16µM*
CCc1ccc(NCc2cc3ccc(OC)cc3n(CC(=O)Nc3ccc(F)cc3F)c2=O)cc1	-1	1	.	.	.	.	.
Cc1ccc(-n2ncc3c(NCc4ccccc4)ncnc32)cc1Cl	0	5	.	.	.	.	.
Cc1ccc(NC(=O)OCCN2CCN(Cc3ccccc3)CCC2=O)cc1	50*	-12	43*	0	-5	8%	?
COc1ccc(S(=O)(=O)NCC(c2ccc3c(c2)OCO3)N2CCN(c3ccccc3)CC2)cc1 (configuration not stated)	66*	-26	73*	?	28	16%	11µM*
COc1ccccc1N1CCN(C(CNS(=O)(=O)c2ccccc2)c2ccccc2)CC1 (configuration not stated)	7	-15	20	-1	-33	-7%	-1%
CCOC(=O)Cc1c(C)nc2c(-c3ccccc3)c(-c3ccccc3)[nH]n2c1=O	-1	7	10	-6	-13	.	.
COc1cccc(NC(=O)NNC(=O)CCc2ccc(O)c(O)c2)c1	52*	-17	24	?	-24	7.9µM*	13%
O=S(=O)(NCc1ccc(F)cc1)c1cc(Br)ccc1Br	-1	-15	4	-1	-3	-1%	-5%
O=C1C(Cl)=C(NCc2cccnc2)C(=O)c2ccccc21	0	7	34*	?	7	.	.
O=C(Cn1cc2c(n1)CCCC2)NCCCN1CCN(c2ccccc2F)CC1	18	-30	76*	-1	-8	-6%	3%
CCC(=O)N1CCc2cc(S(=O)(=O)CCC(=O)Nc3nc(C)cs3)ccc21	64*	-20	10	11	-8	11%	11%
SMILES	D2 ag-1	D2 PAM-1	D2 antag	D2 ag-2	D2 PAM-2	D3 arrestin ag	D2 ag-3
CCNC(=O)C(=O)Nc1ccc([N+](=O)[O-])cc1	25	-9	-23	-1	-10	-1%	-1%
O=C(c1oc(=O)c2ccccc2c1-c1ccccc1)N1CCC(O)CC1	-1	4	24	-9	-8	-8%	-6%
O=C(Nc1nc2ccccc2n1CCN1CCCC1)C1CCCCC1	-1	-21	22	-5	-37	.	.
Cc1ccc(N/C(N)=N/c2nc(C)cc(C)n2)cc1	80*	-34	31*	0	-27	-4%	4%
Nc1nc(Nc2cccc(F)c2)nc(N2CCOCC2)c1[N+](=O)[O-]	0	-12	-7	4	-10	.	.
CCN(CC)C(=O)c1cccc(NC(=O)CCc2nc3sc4c(c3c(=O)[nH]2)CCCC4)c1	-1	-1	-12	1	-19	-5%	7%
CCOC(=O)C1CCN(Cc2cn(C)nc2-c2ccc(Oc3ccccc3)cc2)CC1	18	-8	20	5	-5	-12%	9%
CC(C)C(C(=O)Nc1ccc(N2CCOCC2)cc1)N1C(=O)c2ccccc2C1=O (configuration not stated)	0	2	19	1	16	4%	4%
CCCNC(=O)COC(=O)c1ccc(N2CCCC2)c([N+](=O)[O-])c1	1	0	-8	0	3	.	.
CC1(C)CCc2cc(CN3CCN(c4ccccn4)CC3)ccc2O1	77*	-21	85*	13	4	16%	?
Cc1cc(NC(=O)COc2coc(CN3CCN(c4ccccc4F)CC3)cc2=O)no1	62*	-21	15	12	7	15%	?
CCOC(=O)C1CCN(Cc2cnc(NC(=O)OC)s2)CC1	60*	-13	18	8	-21	-2%	8%
CCN(CC)CCNC(=O)c1ccc2c(c1)NC(=O)C(CS(=O)(=O)Cc1ccc(F)cc1Cl)N2 (configuration not stated)	0	4	.	.	.	.	.
CCOC(=O)c1c(NC(=O)c2ccc(S(=O)(=O)N(CC(C)C)CC(C)C)cc2)sc2c1CCN(CC)C2	0	-9	.	.	.	.	.
CN(C)S(=O)(=O)c1cccc(NC(=S)NNC(=O)c2cc3ccccc3cc2O)c1	72*	-23	56*	-7	-6	-8%	-8%
CCCCOC(=O)c1ccc(NC(=O)c2cnc3n(c2=O)CCS3)cc1	0	-1	4	1	14	10%	17%
Cc1coc2c(C)c3oc(=O)c(CCC(=O)N4CCCCC4)c(C)c3cc12	.	-12	.	.	.	.	.
